# The OligoGym collection
# Molecular target: FBXO43
# Assay: pooled miR-30 sensor sort-seq; sequence = guide strand
# Settings: shRNA
# Further: reference of the scale not given here.
row,Sequence,sensor-assay potency score (higher = more potent)
1,TTCTTGAAAAGAACCCTCCTGG,0.0426
2,TTATCTTGAACAACAATTTCAC,0.0349
3,AACCTTAACATATTCTTCCTGT,0.212
4,TTGCTTTTCATGAACAGCTCAT,-0.219
5,TAACAGAAGAGCTTGCTAGAGG,-0.36
6,TTATCTATATTATCAAAGCTAC,-0.969

# Molecular target: FBXO8
# Assay: as above
# Settings: shRNA
row,Sequence,sensor-assay potency score (higher = more potent)
1,TTGTACAGAAGATAAACTTTGC,-0.385
2,TCATCCAAGACATCTCTCCTTT,0.239
3,TAGCACAGTACATAGACAGCAT,0.733
4,TTCATCATTCGCAAGGTCCTGC,0.558
5,TTTATCATTCGTTAACAGCTGT,0.355
6,TAGGACAAGATGGTAAAGCTTA,-0.15
7,TTCATCAAGATAGATTCTCAGT,-0.522
8,TTGCTCACTGTAGCCTTCTTGT,-1.19
9,TTAGTCTGAAGTAAAAACTGAA,-0.599
10,TTGCTCGCAGCCATTCTCCTGC,-0.359
11,TTCCTTTGGCGAATCATCCAGG,-0.484

# Molecular target: FBXW9
# Assay: as above
# Settings: shRNA
row,Sequence,sensor-assay potency score (higher = more potent)
1,TATCTCGCCGAACTGCTGCCCA,-0.658
2,TTCACTGTGCTGTCCCAGGAGC,-1.05
3,TTCTCTTCCACCACTGGGTAGG,-0.729
4,TAGATGGTCACCTTCTTGTCAT,-0.453
5,TTGACGTTGCGATCTCGGGAGC,-1.12
6,TACTATTTCGCTTAGTGCCTAA,-0.65
7,TCGCTCTCAACTGAGAGCGGGG,-1.29
8,TAAGGTCTTGATCAGAACCTGG,-0.161
9,TCGTAGATGGTCACCTTCTTGT,-0.618
10,TTCGCTCTCAACTGAGAGCGGG,-0.823
11,TCGCTTAGTGCCTAAGGTCTTG,-0.92
12,TTCTTCTCTTCCACCACTGGGT,-0.376

# Molecular target: FCF1
# Assay: as above
# Settings: shRNA
row,Sequence,sensor-assay potency score (higher = more potent)
1,TTTAGGTTTTAATCTATCCTTT,-0.181
2,TTTTAATCTATCCTTTTCTTTA,-1.02
3,TTCATGGTCGCATACTTCCTTG,-1.25
4,TTCCTTTGTGTGTACATGGTAA,-0.531
5,TGTGTGTACATGGTAATCGTTC,-0.765
6,TCTGAGACTAAGCATTCGCTTC,-1.06
7,TTATATTGGAAAAATAAGCAGG,-0.37
8,TTCAGCCATTACACAATCGGTT,-0.926
9,TTGGGGAACTTCTCTTTCCTTT,-0.569
10,TTATGCTGAGTTACTCTCTGTA,0.221
11,TTTTAGGTTTTAATCTATCCTT,-0.595
